DT40 TDP1 CPT: DT40-hTDP1 cell growth loss with CPT; chicken DT40 Tdp1-/-;hTDP1 cells + 20 nM CPT, ATP luminescence, 48 h; 420,000 compounds, 12% hits; Potency, µM (top dose mostly 46.2 µM), inactives show at the top dose activity change, negative = growth inhibition, usual class: inhibitors; also: % is scaled to controls: 0 for no effect and ±100 for the full control effect; nearly all actives have a fitted effect of over 55% in size
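Cell growth measured by CellTiter-Glo luminescence after a minimum 48 h, 37 C compound exposure with 20 nM CPT in Tdp1-knockout DT40 cells stably expressing hTDP1, seeded 400/well; qHTS titration format.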
HT1080 IDH1KD tx: kills HT-1080 cells with IDH1 knockdown | HT-1080 IDH1 knockdown viability, ATP luminescence, 48 h | Potency, µM (titrated, usually from 46.1 µM), without a hit: at the highest dose activity, negative = toxicity, hits mostly cytotoxic | 360,000 compounds, 2% hits | AID 686971;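 also: 0% = DMSO wells and -100% = cell-free medium wells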
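Viability of IDH1-knockdown HT-1080 fibrosarcoma cells was assessed by CellTiter-Glo after 48 h at 37 °C with titrated compound; concentration-effect curves were classified by fit quality and response size.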
TGFb inhibitor: TGF-b pathway inhibition | HepG2 CAGA-GFP TGF-b/SMAD3 reporter, GFP fluorescence, 18 h; TGF-beta stimulated, 500 pg/mL final | Potency, µM (titrated, usually from 46.1 µM), for inactives: top-dose activity, negative = inhibition, hits mostly inhibitors | 410,000 compounds, 1.2% hits | AID 588855; also: % is scaled to controls: 0 for no effect and ±100 for the full control effect; nearly all actives have a fitted effect of over 65% in size
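Smad-responsive CAGA-GFP expression was quantified in HEPG2 cells exposed to compounds and 500 pg/mL final TGF-beta for 18 h at 37 degrees C; unstimulated wells defined full inhibition.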
DT40 TDP1 no CPT: qHTS for Inhibitors of human tyrosyl-DNA phosphodiesterase 1 (TDP1): qHTS in cells in absence of CPT; AID 686978, 2013; DT40 Tdp1-/- hTDP1 cells, no CPT, ATP luminescence, 48 h; Potency, µM (titrated, usually from 46.2 µM), for the others: top-dose activity change, negative = growth inhibition, actives largely listed as inhibitors; 420,000 compounds, 15% hits; also: % is scaled to controls: 0 for no effect and ±100 for the full control effect; nearly all actives have a fitted effect of over 55% in size
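Compound effects on proliferation are scored in DT40 Tdp1-/-;hTDP1 cells in the absence of CPT. ATP levels (CellTiter-Glo luminescence) are recorded after a ≥48 hr, 37 °C incubation.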
HT1080NT lethal: kills 2HG-producing HT-1080-NT fibrosarcoma cells; HT-1080-NT fibrosarcoma viability, CellTiter-Glo ATP luminescence, 48 h; Potency, µM (highest dose often 46.1 µM), without a hit: top-dose activity, negative = less viability, usual class: cytotoxic; 360,000 compounds, 1.6% hits;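 also: NT is the 2HG producing partner of a matched IDH1 knockdown line; 0% = DMSO-treated cells and -100% = media-only wells without cells; nearly all actives have a fitted effect of over 55% in size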
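750 cells/well, RPMI + 5% FBS; 2 h settle, compound pin-transfer, 48 h at 37 degrees C. CellTiter-Glo 10 min RT, luminescence. Normalized to DMSO and media-only wells.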
HepG2 tox: kills HepG2 cells in TGF-b inhibitor counter-screen; HepG2 CAGA-GFP viability, ATP luminescence, 18 h; Potency, µM (doses to about 46.1 µM), for inactives: top-dose activity change, negative = cytotoxicity, actives largely listed as cytotoxic; 410,000 compounds, 0.76% hits
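HepG2 CAGA-GFP cells (1000/well, DMEM with 1% FBS) received compound, then TGF-beta at 500 pg/mL final, and were incubated 18 hours at 37 degrees C. Viability was read by CellTiter-Glo luminescence. Media-only wells were set as complete cell-killing and DMSO as no toxicity.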
Numbers without * were called inactive; [ ] = dose if it differs, or a comment. Shown are actives, neighbours in structure and some others; about 17% of the full set was active somewhere. Calls follow the shape of the dose curve; as a rule, active = well fitted curve in the direction sought with a large enough effect; inconclusive = small, poorly fitted or top-dose-only effect, or another doubt; inactive = no such curve, though single readings can be large; an effect the other way counts as inactive or inconclusive. Potency is read from the fitted curve at half-maximal effect.

Cc1ccc2nc(/C(C#N)=C/c3ccc(O)c(O)c3)[nH]c2c1 was read as DT40 TDP1 CPT 18.4µM*, HT1080 IDH1KD tx inconclusive, TGFb inhibitor 46.7%, DT40 TDP1 no CPT 18.4µM*, HT1080NT lethal -15.2% and HepG2 tox -13.6%.
`Cc1ccc(S(=O)(=O)N2CCCCC2)c2nsnc12` gave DT40 TDP1 CPT 2.8%, HT1080 IDH1KD tx -0.4%, TGFb inhibitor 7.5%, DT40 TDP1 no CPT 1.8%, HT1080NT lethal -4.1% and HepG2 tox -5.5%.
For O=C(Cc1ccc(Cl)cc1)Nc1nc2ccccc2[nH]1 the results were DT40 TDP1 CPT 5.17µM*, HT1080 IDH1KD tx -23.8%, TGFb inhibitor -20.2%, DT40 TDP1 no CPT 2.06µM*, HT1080NT lethal -12.4% and HepG2 tox -36.8%.
Cc1c(N)cc(S(=O)(=O)O)cc1NC(=O)c1cccc([N+](=O)[O-])c1 was read as DT40 TDP1 CPT 7.3%, HT1080 IDH1KD tx -1.9%, TGFb inhibitor -4.9%, DT40 TDP1 no CPT -27.1%, HT1080NT lethal 0.4% and HepG2 tox -1.2%.
For CC1(C(=O)N/N=C/c2ccc([N+](=O)[O-])o2)CC1(Br)Br (stereo not drawn) the results were DT40 TDP1 CPT 13µM*, HT1080 IDH1KD tx inconclusive, TGFb inhibitor 11.2µM*, DT40 TDP1 no CPT 10.3µM*, HT1080NT lethal inconclusive and HepG2 tox 11.2µM*.
CC(C)C[C@H](NC(=O)NCc1ccc(F)cc1)C(=O)O was read as DT40 TDP1 CPT -15.8%, HT1080 IDH1KD tx 11.3%, TGFb inhibitor 2.9%, DT40 TDP1 no CPT -12.7%, HT1080NT lethal -8.7% and HepG2 tox 3.5%.
Cc1cccc(NC(=O)c2ccc3oc(=O)c(S(=O)(=O)c4ccc(F)cc4)cc3c2)c1C was read as DT40 TDP1 CPT -13.3%, TGFb inhibitor 0.7%, DT40 TDP1 no CPT inconclusive and HepG2 tox -8.0%.
For CC(C)NC(=O)C1CCN(C(=O)c2cc3sccc3n2Cc2ccc(F)cc2)CC1 the results were DT40 TDP1 CPT 6.51µM*, HT1080 IDH1KD tx 4.8%[9.24 µM], TGFb inhibitor -24.6%, DT40 TDP1 no CPT 7.31µM*, HT1080NT lethal -24.6% and HepG2 tox -22.8%.
CCc1cccc(NC(=O)CCc2c(C)nn(-c3ccc(N4CCCCC4)nn3)c2C)c1 was read as DT40 TDP1 CPT -24.6%, HT1080 IDH1KD tx -9.3%, TGFb inhibitor 4.2%, DT40 TDP1 no CPT inconclusive, HT1080NT lethal -7.3% and HepG2 tox -0.9%.
For Cc1cccc(C)c1N=C1SC(CC(=O)Nc2c(C)cccc2C)C(=O)N1CCc1ccccn1 (stereo not drawn) the results were DT40 TDP1 CPT inconclusive, HT1080 IDH1KD tx -8.5%, TGFb inhibitor -0.1%, DT40 TDP1 no CPT 16.4µM*, HT1080NT lethal -6.0% and HepG2 tox -19.2%.
Screening NS(=O)(=O)c1ccc(CCNC(=O)C2CCC(Cn3c(=S)[nH]c4ccccc4c3=O)CC2)cc1 (stereo not drawn) returned DT40 TDP1 CPT -0.9%, HT1080 IDH1KD tx 4.6%, TGFb inhibitor -0.7%, DT40 TDP1 no CPT -28.2%, HT1080NT lethal 0.0% and HepG2 tox -12.3%.
Cc1scc(C(=O)N/N=C/c2ccc(Cl)s2)c1C was read as DT40 TDP1 CPT inconclusive, HT1080 IDH1KD tx 20.9%, TGFb inhibitor -20.7%, DT40 TDP1 no CPT 16.4µM*, HT1080NT lethal 21.3% and HepG2 tox -53.5%.
COc1ccc(C(=O)N(Cc2ccco2)Cc2cc3cc(C)ccc3[nH]c2=O)cc1OC was read as DT40 TDP1 CPT inconclusive, HT1080 IDH1KD tx -2.2%, TGFb inhibitor 19.1%, DT40 TDP1 no CPT 16.4µM*, HT1080NT lethal 0.7% and HepG2 tox 2.7%.
For COc1cc2cc(C(=O)N(C)Cc3ccccc3)[nH]c2cc1OC the results were DT40 TDP1 CPT -18.9%, HT1080 IDH1KD tx 6.8%, TGFb inhibitor -14.5%, DT40 TDP1 no CPT 15.2%, HT1080NT lethal 12.9% and HepG2 tox -0.4%.
`N#C/C(=C\c1cc(Cl)cc(Cl)c1O)C(=O)NC1CCCCC1` gave DT40 TDP1 CPT 20.6µM*, HT1080 IDH1KD tx -7.7%, TGFb inhibitor 7.3%, DT40 TDP1 no CPT inconclusive, HT1080NT lethal -3.4% and HepG2 tox -16.7%.
COc1ccc(/C=N/NC(=O)c2c(Br)cnn2C)c2ccccc12 was read as DT40 TDP1 CPT -18.5%, HT1080 IDH1KD tx 1.7%, TGFb inhibitor -13.9%, DT40 TDP1 no CPT -19.6%, HT1080NT lethal 0.8% and HepG2 tox -46.8%.
For Cc1ccc(N(C(=O)c2sc(C)nc2C)C(C(=O)NCc2ccco2)c2ccccc2)cc1 (stereo not drawn) the results were DT40 TDP1 CPT inconclusive, HT1080 IDH1KD tx 0.0%, TGFb inhibitor 0.2%, DT40 TDP1 no CPT inconclusive, HT1080NT lethal 0.0% and HepG2 tox -11.6%.
`O=C(Cn1cnc2c(cnn2-c2ccccc2)c1=O)N1CCOCC1` gave DT40 TDP1 CPT -6.9%, HT1080 IDH1KD tx 9.8%, TGFb inhibitor 27.4%, DT40 TDP1 no CPT -9.4%, HT1080NT lethal 16.1% and HepG2 tox 7.5%.
Screening CC(=O)Nc1ccc(NC(=S)NC(=O)c2cc3ccccc3o2)cc1 returned DT40 TDP1 CPT -5.4%, HT1080 IDH1KD tx 17.7%, TGFb inhibitor -12.1%, DT40 TDP1 no CPT -1.7%, HT1080NT lethal 22.9% and HepG2 tox -0.4%.
Screening O=C(Nc1ccc2nc(SCC(=O)N3CCc4ccccc43)sc2c1)c1ccccc1 returned DT40 TDP1 CPT 5.8µM*, TGFb inhibitor 0.0%, DT40 TDP1 no CPT 2.31µM* and HepG2 tox 6.2%.
For COc1ccc(OC)c(CNC(=O)c2cc(-c3ccc(Cl)s3)nc3ccccc23)c1 the results were DT40 TDP1 CPT 14.6µM*, TGFb inhibitor 13.7%, DT40 TDP1 no CPT 9.2µM* and HepG2 tox -12.5%.
CCOC(=O)NC1(NCc2ccccc2)Oc2ccccc2O1 was read as DT40 TDP1 CPT inconclusive, HT1080 IDH1KD tx inconclusive, TGFb inhibitor -0.3%, DT40 TDP1 no CPT 20.6µM*, HT1080NT lethal inconclusive and HepG2 tox -41.3%.
Screening C=C(C)Cn1c(=O)c2c(nc3n2CCCN3CCc2ccccc2)n(C)c1=O returned DT40 TDP1 CPT inconclusive, HT1080 IDH1KD tx -2.7%, TGFb inhibitor -9.3%, DT40 TDP1 no CPT 13µM*, HT1080NT lethal -4.1% and HepG2 tox -13.9%.
